# Test results published in PubChem BioAssay.
# Values joined by “and” are separate entries in the source; they are usually repeats but may differ in a detail not shown here. Equal values may be shown once. Results filed as inconclusive are left out. For part of these data: Entries with a potency or affinity are not part of this list. Active and inactive are the calls of the source. Unless noted, the rule behind the calls is not given here.
# Key:
# [1] = 75Q-TubH aggregate inhibition, S. cerevisiae, yeast (AID 1616); conditions: S. cerevisiae 75Q-TubH polyglutamine aggregation suppression; stronger effect = higher value
# [2] = compounds altering viability of human ES cells (AID 493140); conditions: human embryonic stem cell survival screen; stronger effect = higher value;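 note: cells exposed to compounds for four days before counting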
# [3] = tested on: Hepatitis C virus NS3 helicase; experiment: blockers of NS3h binding to ssDNA – biochemical, fluorescence polarization, LOPAC1280 library, primary screen (AID 687035; in the data active = inhibition above about 37%); conditions: Purified HCV NS3 helicase, Cy5-dT15 ssDNA binding fluorescence polarization; stronger effect = higher value; concentration not given here
# [4] = compounds altering Cy5-DNA-NS3h complex signal – biochemical, LOPAC1280, artefact control for HCV NS3 helicase inhibitor project (AID 687037); conditions: Cy5-DNA-NS3h complex fluorescence interference counterscreen
# [5] = viability loss in pontine glioma line – cell-based, SU-DIPG-XVII, MIPE5.0, CellTiter-Glo, qHTS, dose response (AID 1347060; cut-off not given, nearly all actives have AC50 up to about 26 µM;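 for AC50: cells exposed to compound for 48 hours before viability readout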); conditions: CellTiter-Glo ATP luminescence
# [6] = viability loss in pontine glioma line – cell-based, SU-DIPG-XIII, MIPE4.0, CellTiter-Glo, qHTS, dose response (AID 1347061; cut-off not given, nearly all actives have AC50 up to about 37 µM;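 note: cells exposed to compound for 48 hours before readout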); conditions: CellTiter-Glo ATP luminescence
# [7] = viability loss in pontine glioma line – cell-based, JHH-DIPG-1, MIPE4.0, CellTiter-Glo, qHTS, dose response (AID 1347062; cut-off not given, nearly all actives have AC50 up to about 27 µM;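 for AC50: cells exposed to compound for two days before readout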); conditions: JHH-DIPG-1 viability, CellTiter-Glo ATP luminescence
# [8] = viability loss in pontine glioma line – cell-based, SU-DIPG-IV, MIPE4.0, CellTiter-Glo, qHTS, dose response (AID 1347063; cut-off not given, nearly all actives have AC50 up to about 30 µM;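 note: compound exposure lasted 48 hours before the viability readout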); conditions: CellTiter-Glo ATP luminescence
# [9] = growth inhibition of DIPG cells – cell-based, MIPE5.0 library, qHTS (AID 1347068; cut-off not given, nearly all actives have IC50 up to about 30 µM;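 for IC50: cells exposed to compound for 48 hours before viability readout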); conditions: SU-DIPG-XXV viability
# [10] = blockers of cellular phospholipid synthesis – cell-based, LOPAC library, screen 4, primary screen (AID 1347384); conditions: animal cells, phospholipid biosynthesis inhibition screen; at 10 µM
# [11] = restoration of touch response, mutant HTT neurons – whole organism, C. elegans mechanosensory neurons, N-terminal huntingtin (AID 1599); conditions: C. elegans polyQ-huntingtin mechanosensory neurons, stronger effect = higher value
# [12] = GFP-Q80 aggregate reduction, neuronal-like cells, cell-based, NGF-treated PC12, GFPQ80 (AID 1614); conditions: PC12 NGF-treated GFP-polyQ80 inclusion reduction;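 note: lower means fewer inclusions and 0 means no inclusions at all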
# [13] = viability loss in pontine glioma line – cell-based, SU-DIPG-XXV, MIPE5.0, CellTiter-Glo, qHTS, dose response (AID 1347065; cut-off not given, nearly all actives have AC50 up to about 26 µM;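 note: cells exposed to compound for 48 hours before ATP readout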); conditions: CellTiter-Glo ATP luminescence
# [14] = growth inhibition of DIPG cells – cell-based, MIPE4.0 library, CellTiter-Glo luminescence, qHTS (AID 1347066; cut-off not given, nearly all actives have AC50 up to about 30 µM;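 note: cells exposed to compound for 48 hours before readout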); conditions: SU-DIPG-VI viability, CellTiter-Glo ATP luminescence
# [15] = JHH-DIPG-1 glioma cell viability, MIPE5.0 library, CellTiter-Glo luminescence, qHTS (AID 1347067; cut-off not given, nearly all actives have AC50 up to about 26 µM;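 note: cells exposed to compound for 48 hours before readout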); conditions: JHH-DIPG-1 glioma viability, CellTiter-Glo ATP luminescence
# [16] = growth inhibition, single agents and combos, LFS_MB_1R, cell-based, cisplatin or BGB combos, synergistic combos for chromothripsis tumors (AID 1671452; in the data active = inhibition above about 80%;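 note: cells exposed for 96 hours before readout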); conditions: LFS_MB_1R medulloblastoma cells, stronger effect = higher value
# [17] = growth inhibition, MDA-MB-436, cell-based, BGB or cisplatin combos, synergistic combos for chromothripsis tumors (AID 1671458); conditions: MDA-MB-436 breast carcinoma growth inhibition, drug combinations, stronger effect = higher value;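 note: cells exposed for 96 hours; 0% = vehicle DMSO and 100% = killing by high DMSO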
# [18] = BT084 cell growth, single and combined drugs, ICGC_MB145, cisplatin and BGB IC40 combos (AID 1671461; in the data active = inhibition above about 80%;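 note: cells exposed to drugs for 96 hours; 0% = vehicle DMSO and 100% = high DMSO full killing control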); conditions: BT084 medulloblastoma cells, drug combinations, stronger effect = higher value
# [19] = RCMB18 cell growth, single agent and combined, cisplatin and BGB IC40 combos (AID 1671462; in the data active = inhibition above about 80%;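 note: cells exposed to compound for four days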); conditions: RCMB18 medulloblastoma cells, stronger effect = higher value
# [20] = CRL1545 cell growth, single agent and combined, cisplatin and BGB IC20 combos (AID 1671464; in the data active = inhibition above about 80%;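 note: cells exposed to compound for 96 hours before readout; 0% = vehicle DMSO and 100% = high DMSO killing control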); conditions: CRL1545 osteosarcoma cells, stronger effect = higher value
# [21] = measured here: combination with cisplatin, at 0.5 µM
structure (smiles),measurement,setting,value
CN(C)CCCN1c2ccccc2CCc2ccc(Cl)cc21,aggregation suppression score,[1],0.939
same,survival,[2],4.17 (inactive)
same,inhibition,[3],-4% (inactive)
same,fluorescence ratio (interference),[4],1 (inactive)
same,outcome,[5],inactive
same,AC50,[6],0.662 µM (active)
same,AC50,[7],9.35 µM (active)
same,AC50,[8],18.7 µM (active)
same,outcome,[9],inactive
same,outcome,[10],inactive
CCC1(c2ccccc2)C(=O)NCNC1=O,rescue above control,[11],-6.81
same,inclusion score,[12],2
same,aggregation suppression score,[1],1.22
same,survival,[2],5.92 (inactive)
same,inhibition,[3],1% (inactive)
same,fluorescence ratio (interference),[4],1 (inactive)
same,outcome,[5],inactive
same,AC50,[7],8.33 µM (active)
same,AC50,[8],5.9 µM (active)
same,outcome,[13],inactive
same,outcome,[14],inactive
same,outcome,[15],inactive
same,outcome,[9],inactive
same,outcome,[10],inactive
CC1=C(CC(=O)O)c2cc(F)ccc2/C1=C\c1ccc(S(C)=O)cc1 (centres undefined),rescue above control,[11],-1.24
same,inclusion score,[12],2
same,aggregation suppression score,[1],1.01
same,inhibition,[3],1% (inactive)
same,fluorescence ratio (interference),[4],1 (inactive)
same,outcome,[5],inactive
same,AC50,[6],20.9 µM (active)
same,outcome,[13],inactive
same,outcome,[14],inactive
same,outcome,[15],inactive
same,outcome,[9],inactive
same,outcome,[10],inactive
CC[C@H]1CN2CCc3cc(OC)c(OC)cc3[C@@H]2C[C@@H]1C[C@H]1NCCc2cc(OC)c(OC)cc21,inhibition,[3],2% (inactive)
same,fluorescence ratio (interference),[4],1 (inactive)
same,AC50,[5],0.263 µM (active)
same,AC50,[7],1.32 µM (active)
same,AC50,[8],0.526 µM (active)
same,AC50,[13],0.417 µM (active)
same,AC50,[14],20.9 µM (active)
same,AC50,[15],0.833 µM (active)
same,IC50,[9],0.742 µM (active)
same,outcome,[10],inactive
Cc1noc(NS(=O)(=O)c2ccc(N)cc2)c1C,rescue above control,[11],-13
same,inclusion score,[12],2
same,aggregation suppression score,[1],1.13
same,survival,[2],8.25 (inactive)
same,outcome,[6],inactive
same,outcome,[7],inactive
same,outcome,[8],inactive
same,outcome,[14],inactive
CCOC(=O)[C@H](CCc1ccccc1)N[C@H]1CCc2ccccc2N(CC(=O)O)C1=O,outcome,[5],inactive
same,AC50,[6],20.9 µM (active)
same,AC50,[7],16.6 µM (active)
same,AC50,[8],10.5 µM (active)
same,outcome,[13],inactive
same,outcome,[15],inactive
same,outcome,[9],inactive
CC(C)C(=O)Nc1ccc([N+](=O)[O-])c(C(F)(F)F)c1,rescue above control,[11],0
same,aggregation suppression score,[1],0.664
same,survival,[2],18.4 (inactive)
same,inhibition,[3],-1% (inactive)
same,fluorescence ratio (interference),[4],1 (inactive)
same,outcome,[5],inactive
same,outcome,[6],inactive
same,AC50,[7],18.7 µM (active)
same,outcome,[14],inactive
same,outcome,[15],inactive
same,outcome,[9],inactive
same,outcome,[10],inactive
NNC(=O)c1ccncc1,rescue above control,[11],-6.58
same,inclusion score,[12],2
same,aggregation suppression score,[1],1.6
same,survival,[2],30.9 (inactive)
same,outcome,[5],inactive
same,outcome,[6],inactive
same,outcome,[7],inactive
same,outcome,[8],inactive
same,outcome,[13],inactive
same,outcome,[14],inactive
same,outcome,[15],inactive
same,outcome,[9],inactive
CCOC(=O)C1=C(C)NC(C)=C(C(=O)OC)C1c1cccc([N+](=O)[O-])c1 (centres undefined),survival,[2],5.33 (inactive)
same,inhibition,[3],-2% (inactive)
same,fluorescence ratio (interference),[4],0.9 (inactive)
same,outcome,[10],inactive
NCCc1ccc(O)c(O)c1,rescue above control,[11],0.54
same,inclusion score,[12],2
same,aggregation suppression score,[1],1.6
same,inhibition,[3],-4% (inactive)
same,fluorescence ratio (interference),[4],1 (inactive)
same,outcome,[5],inactive
same,outcome,[6],inactive
same,outcome,[8],inactive
same,outcome,[14],inactive
same,outcome,[15],inactive
same,outcome,[9],inactive
same,outcome,[10],inactive
Oc1c(Cl)cc(Cl)c2cccnc12,aggregation suppression score,[1],-0.164
same,AC50,[5],16.6 µM (active)
same,AC50,[6],18.7 µM (active)
same,AC50,[8],26.4 µM (active)
same,AC50,[13],26.3 µM (active)
same,AC50,[14],18.7 µM (active)
same,AC50,[15],2.95 µM (active)
OC(Cn1cncn1)(Cn1cncn1)c1ccc(F)cc1F,rescue above control,[11],-3.31
same,inclusion score,[12],2
same,aggregation suppression score,[1],0.253
same,outcome,[5],inactive
same,outcome,[6],inactive
same,outcome,[7],inactive
same,outcome,[8],inactive
same,outcome,[13],inactive
same,outcome,[14],inactive
same,outcome,[15],inactive
same,outcome,[9],inactive
CC12CC3CC(C)(C1)CC(N)(C3)C2,rescue above control,[11],-2.96
same,inclusion score,[12],2
same,aggregation suppression score,[1],1.45
same,survival,[2],11.7 (inactive)
same,inhibition,[3],-2% (inactive)
same,fluorescence ratio (interference),[4],1 (inactive)
same,AC50,[7],3.32 µM (active)
same,outcome,[13],inactive
same,outcome,[14],inactive
same,outcome,[15],inactive
same,outcome,[9],inactive
same,outcome,[10],inactive
CC1COc2c(N3CCN(C)CC3)c(F)cc3c(=O)c(C(=O)O)cn1c23 (centres undefined),rescue above control,[11],-6.02
same,inclusion score,[12],2
same,aggregation suppression score,[1],1.18
same,survival,[2],10.6 (inactive)
same,inhibition,[3],-6% (inactive)
same,fluorescence ratio (interference),[4],0.9 (inactive)
same,outcome,[5],inactive
same,outcome,[6],inactive
same,outcome,[7],inactive
same,outcome,[13],inactive
same,outcome,[14],inactive
same,outcome,[15],inactive
same,outcome,[9],inactive
same,outcome,[10],inactive
same,inhibition,[16]; at 0.5 µM,-39.4% (inactive) and -8.3% (inactive) and 2.79% (inactive)
same,inhibition,"[16]; measured here: combination with BGB IC40, at 0.05 µM",-24.5% and -34% and -2.54%
same,inhibition,[16]; [21],-78.8% and -30% and 23.8%
same,inhibition,"[16]; measured here: combination with cisplatin, at 5 µM",-87.1% and 21.5% and -3.71%
same,inhibition,[17]; at 0.5 µM,-34.5% (inactive) and -6.74% (inactive) and -3.04% (inactive)
same,inhibition,"[17]; measured here: BGB combination, at 0.5 µM",-25.6% and -3.95% and -7.27%
same,inhibition,"[17]; measured here: BGB combination, at 5 µM",-17.4% and 1.21% and -4.78%
same,inhibition,"[17]; measured here: cisplatin combination, at 0.5 µM",-57.3% and -9.51% and 4.2%
same,inhibition,"[17]; measured here: cisplatin combination, at 5 µM",-35.2% and 8.53% and -3.87%
same,inhibition,[18]; at 0.5 µM,-33.3% (inactive) and -1.31% (inactive) and 2.04% (inactive)
same,inhibition,"[18]; cisplatin combination, at 0.5 µM",-31.2% and 8.69% and -10.9%
same,inhibition,"[18]; cisplatin combination, at 5 µM",-9.85% and -7.87% and -3.96%
same,inhibition,"[18]; measured here: BGB IC40 combination 0.05 uM, at 0.05 µM",-9.27% and 10.9% and 19.9%
same,inhibition,"[18]; single agent, at 5 µM",-20.1% and 7.2% and -8.12%
same,inhibition,[19]; at 0.5 µM,-28.4% (inactive) and -8.12% (inactive) and -0.02% (inactive)
same,inhibition,"[19]; cisplatin combo, at 5 µM",-38.4% and 21.2% and 9.23%
same,inhibition,"[19]; measured here: BGB IC40 combination, at 0.05 µM",-5.79% and 25.7% and 5.62%
same,inhibition,[19]; [21],-28.1% and -3.73% and 27.4%
same,inhibition,"[19]; single agent, at 5 µM",-31.9% and -5.49% and -32%
same,inhibition,[20]; at 0.5 µM,-60% (inactive) and 4.59% (inactive) and -24.8% (inactive)
same,inhibition,"[20]; measured here: with BGB IC20 combination, at 0.5 µM",-68.3% and -3.25% and -47.6%
same,inhibition,"[20]; measured here: with cisplatin IC20 combination, at 0.5 µM",-59.4% and 8.51% and -13.4%
same,inhibition,"[20]; single agent, at 0.05 µM",-65.5% and -29.1% and 12%
same,inhibition,"[20]; single agent, at 5 µM",-39.6% and 8.31% and 10.5%
CCCc1cc(=O)[nH]c(=S)[nH]1,rescue above control,[11],-2.2
same,inclusion score,[12],2
same,aggregation suppression score,[1],1.14
same,survival,[2],31.3 (inactive)
same,outcome,[5],inactive
same,outcome,[6],inactive
same,outcome,[7],inactive
same,outcome,[8],inactive
same,outcome,[13],inactive
same,outcome,[14],inactive
COCCOC(=O)C1=C(C)NC(C)=C(C(=O)OC(C)C)C1c1cccc([N+](=O)[O-])c1 (centres undefined),survival,[2],3 (inactive)
same,inhibition,[3],-4% (inactive)
same,fluorescence ratio (interference),[4],0.9 (inactive)
same,outcome,[10],inactive
COc1ccc(Cl)cc1C(=O)NCCc1ccc(S(=O)(=O)NC(=O)NC2CCCCC2)cc1,inclusion score,[12],2
same,aggregation suppression score,[1],1.07
same,survival,[2],5.42 (inactive)
same,inhibition,[3],1% (inactive)
same,fluorescence ratio (interference),[4],1 (inactive)
same,outcome,[10],inactive
